From PubChem BioAssay (EPA / NIEHS)
Some compounds were tested as several samples or in several runs, with calls that do not always agree. Activity calls are given as the source filed them. The calls were made as follows: active = hit-call score of the fitted dose curve at least 0.9, where 1 is the maximum; inactive = score below 0.9.

How the values were obtained:
[1] = target: Bile acid receptor (Homo sapiens) (UniProt Q96RI1); assay: ATG_IR1_CIS: Attagene CIS-FACTORIAL HepG2 Assay for human Nuclear Receptor Subfamily 1 Group H Member 4 (NR1H4), IR1 submotif (AID 2282946); settings: IR1 reporter transcription, actives raise or lower the signal
In short: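 HepG2 cells transiently transfected with multiplexed cis-element reporter units read endogenous transcription factor activity. After 24 h compound exposure, reporter mRNA was quantified by RT-PCR, fluorescent labelling, HpaI digestion and capillary electrophoresis; bidirectional fitting versus DMSO baseline.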

[2] = ATG_GRE_CIS: Attagene CIS-FACTORIAL HepG2 Assay for human Glucocorticoid Response Elements (GRE) (AID 2282947); settings: HepG2 GRE cis-reporter, Attagene multiplex mRNA; actives raise or lower the signal
In short: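 Reporter transcripts read by RT-PCR with capillary electrophoresis fluorescence after a 24 h chemical exposure of HepG2 cells transiently transfected with multiple cis-element reporter units. Gain or loss fitted against DMSO.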

[3] = ATG_ISRE_CIS: Attagene CIS-FACTORIAL HepG2 Assay for human Interferon Regulatory Factor 1 (IRF1) binding to an Interferon-Stimulated Response Element (ISRE) (AID 2282948); settings: HepG2 ISRE cis-reporter (Attagene), mRNA transcription readout; actives raise or lower the signal
In short: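 Endogenous transcription factor activity read as reporter transcript abundance via RT-PCR and capillary electrophoresis. HepG2 cells transiently transfected, 24 h chemical exposure. Gain or loss fitted against DMSO baseline.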

[4] = ATG_M_32_CIS: Attagene CIS-FACTORIAL HepG2 Assay for M32 Transcription Factor (Internal Marker) (AID 2282949); settings: HepG2 Attagene cis-factorial M32 reporter, mRNA; actives raise or lower the signal;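 also: background control marker of the multiplexed CIS panel rather than a real target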
In short: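 HepG2 transfectants (cis-regulated reporter transcription units) dosed 24 h. Reporter mRNA by RT-PCR plus CE, analysed as gain or loss relative to DMSO.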

[5] = ATG_M_06_CIS: Attagene CIS-FACTORIAL HepG2 Assay for M06 Transcription Factor (Internal Marker) (AID 2282950); settings: HepG2 Attagene CIS-FACTORIAL M06 internal marker reporter; actives raise or lower the signal
In short: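 Serves as a background control readout. Transfected HepG2 exposed to compounds for 24 h, then reporter transcripts quantified by fluorescent RT-PCR and capillary electrophoresis. Both directions fitted against DMSO baseline.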

[6] = target: Hypoxia-inducible factor 1-alpha (Homo sapiens) (UniProt Q16665); assay: ATG_HIF1a_CIS: Attagene CIS-FACTORIAL HepG2 Assay for human Hypoxia Inducible Factor 1 (HIF1A) (AID 2282951); settings: HepG2 Attagene cis-factorial HIF1a reporter transcription; actives raise or lower the signal
In short: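 Fluorescence intensity of capillary-separated, 6-FAM-labelled reporter amplicons gives mRNA induction in HepG2 cells carrying transfected cis-promoter reporter units; cells exposed 24 h, responses fitted up or down from DMSO.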

[7] = target: Hepatocyte nuclear factor 6 (Homo sapiens) (UniProt Q9UBC0); assay: ATG_HNF6_CIS: Attagene CIS-FACTORIAL HepG2 Assay for human Hepatocyte Nuclear Factor 6 (HNF6) (AID 2282952); settings: HepG2 Attagene cis-factorial HNF6 reporter transcription; actives raise or lower the signal
In short: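 Readout: fluorescent reporter-transcript fragments resolved by capillary electrophoresis after RT-PCR, reflecting endogenous factor activity in transfected HepG2. Exposure 24 h. Gain or loss of signal fitted bidirectionally against DMSO.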

[8] = target: Heat shock factor protein 1 (Homo sapiens) (UniProt Q00613); assay: ATG_HSE_CIS: Attagene CIS-FACTORIAL HepG2 Assay for human Heat Shock Transcription Factor 1 (HSE) (AID 2282953); settings: HepG2 HSE cis-reporter, Attagene RNA transcription; actives raise or lower the signal
In short: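 Endogenous transcription factor activity in transiently transfected HepG2, read as reporter mRNA by RT-PCR with fluorescent capillary electrophoresis after 24 h. Gain or loss of signal fitted versus DMSO baseline.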

[9] = ATG_MRE_CIS: Attagene CIS-FACTORIAL HepG2 Assay for human Metal Responsive Element (MRE) (AID 2282954); settings: HepG2 MRE cis-reporter transcription, Attagene multiplex; actives raise or lower the signal
In short: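 Endogenous MRE-dependent transcription read as reporter mRNA in transiently transfected human HepG2 cells at 24 h. RNA reverse-transcribed, PCR-amplified, labelled and resolved by capillary electrophoresis; gain or loss relative to DMSO.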

[10] = ATG_PBREM_CIS: Attagene CIS-FACTORIAL HepG2 Assay for human Phenobarbital-responsive Enhancer Module (PBREM) (AID 2282955); settings: HepG2 PBREM cis-reporter, Attagene multiplexed transcription; actives raise or lower the signal
In short: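 Cells were transfected with cis-element reporter units and treated for 24 h, after which RNA was extracted and reporter transcripts measured by RT-PCR and capillary electrophoresis.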

[11] = target: Paired box protein Pax-6 (Homo sapiens) (UniProt P26367); assay: ATG_Pax6_CIS: Attagene CIS-FACTORIAL HepG2 Assay for human Paired Box 6 (PAX6) (AID 2282956); settings: HepG2 CIS-FACTORIAL PAX6 reporter transcription, RNA readout; actives raise or lower the signal
In short: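 Read-out is reporter transcript level, measured by RT-PCR with fluorescent primer extension and capillary electrophoresis after 24 h dosing of transfected HepG2 cells. Activity in either direction fitted relative to DMSO control.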

[12] = ATG_PXRE_CIS: Attagene CIS-FACTORIAL HepG2 Assay for human Pregnane X Receptor Element (PXRE) (AID 2282957); settings: HepG2 Attagene CIS-FACTORIAL PXRE reporter, mRNA; actives raise or lower the signal
In short: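 Read-out: fluorescence of reporter-specific RT-PCR products resolved by capillary electrophoresis, fitted bidirectionally relative to DMSO. Human HepG2 liver cells carried transfected cis-promoter reporter units and were exposed to chemicals for 24 h.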

[13] = ATG_PPRE_CIS: Attagene CIS-FACTORIAL HepG2 Assay for human Peroxisome Proliferator-activated Response Element (PPRE) (AID 2282958); settings: HepG2 PPRE cis-element reporter, Attagene transcription factor profiling; actives raise or lower the signal
In short: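 In this cell-based multiplex, a PPRE cis element drives a reporter sequence in transiently transfected HepG2 cells. Following 24 h treatment, labeled cDNA amplicons are sized and quantified by capillary electrophoresis, with DMSO defining baseline.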

[14] = ATG_RORE_CIS: Attagene CIS-FACTORIAL HepG2 Assay for human RAR-related Orphan Receptor Element (RORE) (AID 2282959); settings: HepG2 Attagene cis-factorial RORE reporter, mRNA; actives raise or lower the signal
In short: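 Endogenous factor activity at a cis response element is read as reporter transcript levels in HepG2 cells, 24 h post-dose. Transcripts are quantified by RT-PCR with capillary electrophoresis, and data fitted in both directions against DMSO.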

[15] = ATG_Sox_CIS: Attagene CIS-FACTORIAL HepG2 Assay for human SRY-box transcription factor (SOX) (AID 2282960); settings: HepG2 Attagene cis-factorial SOX reporter, mRNA; actives raise or lower the signal
In short: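 Measures mRNA induction of a SOX1-associated reporter in HepG2 after 24 h dosing. Fluorescently labelled RT-PCR fragments are separated by capillary electrophoresis, and gain or loss relative to DMSO control is fitted.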

[16] = target: Transcription factor Sp1 (Homo sapiens) (UniProt P08047); assay: ATG_Sp1_CIS: Attagene CIS-FACTORIAL HepG2 Assay for human Specificity Protein 1 (Sp1) (AID 2282961); settings: HepG2 Sp1 cis-reporter transcription, actives raise or lower the signal
In short: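 Cells: HepG2, transiently transfected with cis-regulated multiplexed reporters. Exposure: 24 h. Detection: reporter transcripts amplified, fluorescently labeled, restriction-digested and sized by capillary electrophoresis. Analysis: bidirectional fit relative to DMSO.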

[17] = ATG_SREBP_CIS: Attagene CIS-FACTORIAL HepG2 Assay for human Sterol Regulatory Element Binding (SREBP) (AID 2282962); settings: HepG2 Attagene cis-factorial SREBP reporter, mRNA; actives raise or lower the signal
In short: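 Endogenous SREBP activity read as cis-element-driven reporter transcript in transiently transfected HepG2, 24 h post-dosing; quantified via RT-PCR plus capillary electrophoresis of fluorescent fragments. Gain or loss of signal fitted relative to DMSO baseline.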

[18] = target: Signal transducer and activator of transcription 3 (Homo sapiens) (UniProt P40763); assay: ATG_STAT3_CIS: Attagene CIS-FACTORIAL HepG2 Assay for human Signal Transducer and Activator of Transcription 3 (STAT3) (AID 2282963); settings: HepG2, Attagene cis-factorial STAT3 reporter transcription; actives raise or lower the signal
In short: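 Readout is reporter transcript quantified by RT-PCR and capillary electrophoresis, with 6-FAM primer extension and HpaI digestion. Total RNA is taken 24 h after dosing transiently transfected HepG2 carrying cis-regulated reporter units. Bidirectional fit against DMSO.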

[19] = ATG_TA_CIS: Attagene CIS-FACTORIAL HepG2 Assay for human TA Basal Promoter (AID 2282964); settings: HepG2 Attagene CIS-factorial TA basal promoter reporter; actives raise or lower the signal
In short: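 Background-control readout: TA basal promoter reporter mRNA, fitted in both directions relative to DMSO. Measured by RT-PCR and capillary electrophoresis 24 hours after treating HepG2 human liver cells transiently carrying multiplexed cis-regulated reporter constructs.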

Chain of Paired box protein Pax-6 (Homo sapiens) (P26367 whole entry, looked up): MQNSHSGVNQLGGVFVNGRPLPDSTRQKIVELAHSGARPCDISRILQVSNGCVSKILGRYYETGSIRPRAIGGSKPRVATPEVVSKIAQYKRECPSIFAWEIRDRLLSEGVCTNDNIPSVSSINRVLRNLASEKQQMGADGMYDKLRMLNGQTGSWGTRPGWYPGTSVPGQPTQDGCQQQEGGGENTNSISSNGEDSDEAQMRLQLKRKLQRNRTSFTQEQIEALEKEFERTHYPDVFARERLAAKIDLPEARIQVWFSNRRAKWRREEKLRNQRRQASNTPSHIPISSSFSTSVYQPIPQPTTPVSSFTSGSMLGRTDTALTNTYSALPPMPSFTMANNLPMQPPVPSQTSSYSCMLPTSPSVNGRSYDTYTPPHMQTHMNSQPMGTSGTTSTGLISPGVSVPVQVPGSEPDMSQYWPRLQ
Chain of Bile acid receptor (Homo sapiens) (Q96RI1 whole entry, looked up): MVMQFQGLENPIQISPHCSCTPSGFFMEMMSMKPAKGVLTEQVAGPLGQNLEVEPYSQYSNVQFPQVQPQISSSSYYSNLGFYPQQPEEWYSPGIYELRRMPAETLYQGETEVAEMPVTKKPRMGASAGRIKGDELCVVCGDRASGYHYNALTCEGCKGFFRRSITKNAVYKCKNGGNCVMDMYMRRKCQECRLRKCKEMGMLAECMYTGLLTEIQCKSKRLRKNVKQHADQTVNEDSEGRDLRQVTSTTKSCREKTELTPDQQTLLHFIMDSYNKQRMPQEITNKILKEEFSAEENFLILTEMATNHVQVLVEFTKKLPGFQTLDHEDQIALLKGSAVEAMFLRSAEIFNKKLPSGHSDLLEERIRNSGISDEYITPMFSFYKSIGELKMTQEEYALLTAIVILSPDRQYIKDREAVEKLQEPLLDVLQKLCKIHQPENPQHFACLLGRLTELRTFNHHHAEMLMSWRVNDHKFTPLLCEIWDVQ
Chain of Signal transducer and activator of transcription 3 (Homo sapiens) (P40763 whole entry, looked up): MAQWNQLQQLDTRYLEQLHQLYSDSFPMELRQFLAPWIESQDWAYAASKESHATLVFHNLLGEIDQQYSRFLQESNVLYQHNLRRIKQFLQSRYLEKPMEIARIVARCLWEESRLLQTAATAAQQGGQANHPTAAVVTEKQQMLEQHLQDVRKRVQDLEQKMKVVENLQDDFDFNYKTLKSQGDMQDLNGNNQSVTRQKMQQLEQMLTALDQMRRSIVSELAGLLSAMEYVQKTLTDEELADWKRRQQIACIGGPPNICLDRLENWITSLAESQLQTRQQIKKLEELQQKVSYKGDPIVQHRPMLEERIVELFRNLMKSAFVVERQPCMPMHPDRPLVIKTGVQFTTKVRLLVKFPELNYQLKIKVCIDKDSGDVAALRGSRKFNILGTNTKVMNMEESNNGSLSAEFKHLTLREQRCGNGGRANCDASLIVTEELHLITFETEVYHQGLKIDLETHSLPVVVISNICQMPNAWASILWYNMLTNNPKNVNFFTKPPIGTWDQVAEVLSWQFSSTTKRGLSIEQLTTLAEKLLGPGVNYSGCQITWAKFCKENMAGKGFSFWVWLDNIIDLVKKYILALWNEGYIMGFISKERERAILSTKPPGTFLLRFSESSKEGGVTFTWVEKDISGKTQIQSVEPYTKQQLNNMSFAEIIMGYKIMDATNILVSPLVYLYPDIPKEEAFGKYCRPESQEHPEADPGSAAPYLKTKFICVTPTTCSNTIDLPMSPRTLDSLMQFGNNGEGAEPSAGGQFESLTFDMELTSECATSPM
Chain of Hypoxia-inducible factor 1-alpha (Homo sapiens) (Q16665 whole entry, looked up): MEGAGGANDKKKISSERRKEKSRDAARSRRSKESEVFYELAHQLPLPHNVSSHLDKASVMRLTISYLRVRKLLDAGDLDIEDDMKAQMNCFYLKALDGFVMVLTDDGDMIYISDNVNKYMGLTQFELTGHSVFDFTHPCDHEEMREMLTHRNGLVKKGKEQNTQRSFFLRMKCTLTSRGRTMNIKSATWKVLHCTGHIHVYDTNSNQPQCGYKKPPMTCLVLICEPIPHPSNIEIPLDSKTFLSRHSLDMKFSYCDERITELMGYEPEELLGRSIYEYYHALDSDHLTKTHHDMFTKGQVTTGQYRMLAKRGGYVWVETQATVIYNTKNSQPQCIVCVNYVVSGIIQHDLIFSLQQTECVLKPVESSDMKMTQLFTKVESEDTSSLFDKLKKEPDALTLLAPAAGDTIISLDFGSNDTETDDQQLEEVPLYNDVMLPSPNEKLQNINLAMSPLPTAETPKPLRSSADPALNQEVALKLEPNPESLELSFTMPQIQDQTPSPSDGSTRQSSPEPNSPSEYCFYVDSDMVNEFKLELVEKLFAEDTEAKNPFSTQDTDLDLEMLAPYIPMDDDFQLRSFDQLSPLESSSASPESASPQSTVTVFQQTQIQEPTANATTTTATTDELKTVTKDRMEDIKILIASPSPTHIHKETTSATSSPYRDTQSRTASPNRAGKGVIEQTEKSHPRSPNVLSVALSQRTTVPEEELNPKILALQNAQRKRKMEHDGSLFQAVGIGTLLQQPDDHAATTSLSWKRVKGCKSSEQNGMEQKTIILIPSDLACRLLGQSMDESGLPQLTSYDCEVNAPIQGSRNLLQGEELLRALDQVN
Chain of Transcription factor Sp1 (Homo sapiens) (P08047 whole entry, looked up): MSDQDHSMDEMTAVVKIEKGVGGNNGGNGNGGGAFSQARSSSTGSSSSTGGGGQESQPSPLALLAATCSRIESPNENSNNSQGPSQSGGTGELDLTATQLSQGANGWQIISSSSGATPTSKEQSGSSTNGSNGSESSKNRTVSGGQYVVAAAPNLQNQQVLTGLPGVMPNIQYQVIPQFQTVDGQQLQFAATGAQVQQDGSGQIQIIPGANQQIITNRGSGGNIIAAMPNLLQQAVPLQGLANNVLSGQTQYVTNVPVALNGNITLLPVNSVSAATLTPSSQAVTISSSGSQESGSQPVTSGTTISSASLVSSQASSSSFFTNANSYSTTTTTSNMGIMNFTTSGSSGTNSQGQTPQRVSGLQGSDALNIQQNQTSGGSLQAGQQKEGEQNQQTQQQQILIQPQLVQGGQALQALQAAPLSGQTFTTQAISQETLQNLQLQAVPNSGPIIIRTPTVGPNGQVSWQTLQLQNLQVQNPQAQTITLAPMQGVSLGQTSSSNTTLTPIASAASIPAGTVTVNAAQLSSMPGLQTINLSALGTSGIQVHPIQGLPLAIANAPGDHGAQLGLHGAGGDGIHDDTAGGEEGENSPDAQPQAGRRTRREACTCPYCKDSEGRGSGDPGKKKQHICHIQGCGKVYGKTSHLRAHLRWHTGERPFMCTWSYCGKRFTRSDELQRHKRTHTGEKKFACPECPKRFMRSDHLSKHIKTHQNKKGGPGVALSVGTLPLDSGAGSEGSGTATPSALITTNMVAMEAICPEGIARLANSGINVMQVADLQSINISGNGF
Chain of Heat shock factor protein 1 (Homo sapiens) (Q00613 whole entry, looked up): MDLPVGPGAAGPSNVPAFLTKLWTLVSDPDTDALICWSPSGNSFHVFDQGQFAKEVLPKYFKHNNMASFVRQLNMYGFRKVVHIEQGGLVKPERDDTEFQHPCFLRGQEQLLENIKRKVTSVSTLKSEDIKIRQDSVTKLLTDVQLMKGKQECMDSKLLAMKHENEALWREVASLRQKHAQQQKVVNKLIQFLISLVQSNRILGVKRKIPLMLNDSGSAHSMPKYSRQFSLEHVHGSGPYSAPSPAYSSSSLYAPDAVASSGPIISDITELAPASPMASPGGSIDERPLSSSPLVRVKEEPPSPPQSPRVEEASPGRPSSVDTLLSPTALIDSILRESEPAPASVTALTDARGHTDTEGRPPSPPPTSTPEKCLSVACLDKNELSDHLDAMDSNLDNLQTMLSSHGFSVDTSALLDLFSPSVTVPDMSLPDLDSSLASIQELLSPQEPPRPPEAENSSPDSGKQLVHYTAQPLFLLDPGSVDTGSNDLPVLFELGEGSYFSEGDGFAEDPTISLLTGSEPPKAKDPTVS
Chain of Hepatocyte nuclear factor 6 (Homo sapiens) (Q9UBC0 whole entry, looked up, the tested form may be a part): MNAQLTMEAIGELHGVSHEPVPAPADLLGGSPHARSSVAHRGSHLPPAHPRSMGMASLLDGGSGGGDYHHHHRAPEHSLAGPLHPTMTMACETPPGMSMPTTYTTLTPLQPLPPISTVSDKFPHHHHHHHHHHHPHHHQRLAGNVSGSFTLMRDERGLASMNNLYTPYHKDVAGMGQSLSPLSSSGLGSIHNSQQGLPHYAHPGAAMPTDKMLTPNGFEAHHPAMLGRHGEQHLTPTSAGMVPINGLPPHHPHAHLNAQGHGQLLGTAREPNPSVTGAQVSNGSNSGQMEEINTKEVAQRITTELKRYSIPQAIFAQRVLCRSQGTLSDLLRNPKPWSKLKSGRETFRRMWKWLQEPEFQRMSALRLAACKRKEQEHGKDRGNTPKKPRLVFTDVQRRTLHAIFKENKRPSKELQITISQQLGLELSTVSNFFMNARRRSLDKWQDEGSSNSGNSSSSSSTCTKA

Row | SMILES | outcome [1] | outcome [2] | outcome [3] | outcome [4] | outcome [5] | outcome [6] | outcome [7] | outcome [8] | outcome [9] | outcome [10] | outcome [11] | AC50 [12] | outcome [13] | outcome [14] | outcome [15] | outcome [16] | outcome [17] | outcome [18] | outcome [19] | outcome [12]
1 | [Co] | inactive | inactive | inactive | inactive | inactive | inactive | inactive | inactive | inactive | inactive | inactive | 13.8 µM (active) | inactive | inactive | inactive | inactive | inactive | inactive | inactive | 
2 | FC(F)(F)C(F)(F)C(F)(F)C(F)(F)C(F)(F)C(F)(F)C(F)(F)C(F)(F)F | inactive | inactive | inactive | inactive | inactive | inactive | inactive | inactive | inactive |  | inactive |  | inactive | inactive | inactive | inactive | inactive | inactive | inactive | inactive
3 | CCCCCCOC(=O)c1ccccc1 | inactive | inactive | inactive | inactive | inactive | inactive | inactive | inactive | inactive | inactive | inactive |  | inactive | inactive | inactive | inactive | inactive | inactive | inactive | inactive
4 | O=C(O)C(F)(OC(F)(F)C(F)(OC(F)(F)C(F)(F)C(F)(F)F)C(F)(F)F)C(F)(F)F (stereo unspecified) | inactive | inactive | inactive | inactive | inactive | inactive | inactive | inactive | inactive |  | inactive |  | inactive | inactive | inactive | inactive | inactive | inactive |  | inactive
5 | O=C(O)C(F)(F)C(F)(F)F | inactive | inactive | inactive | inactive | inactive | inactive | inactive | inactive | inactive |  | inactive |  | inactive | inactive | inactive | inactive | inactive | inactive | inactive | inactive
6 | C1COCCN1 |  |  | inactive | inactive | inactive | inactive | inactive | inactive | inactive | inactive | inactive | 27.2 µM (active) |  | inactive | inactive | inactive | inactive | inactive |  | inactive
7 | CCCCCC=O | inactive |  | inactive | inactive | inactive | inactive | inactive | inactive | inactive |  | inactive |  | inactive |  | inactive | inactive | inactive | inactive | inactive | inactive
8 | C=CC/C=C/C/C=C/C/C=C/C | inactive | inactive | inactive | inactive | inactive | inactive | inactive | inactive | inactive |  | inactive |  | inactive | inactive | inactive | inactive | inactive | inactive |  | inactive
9 | CNC(=S)NC | inactive | inactive | inactive | inactive | inactive | inactive | inactive | inactive | inactive | inactive | inactive | 24.9 µM (active) | inactive | inactive | inactive | inactive | inactive | inactive | inactive | 
10 | O=P(O)(O)OCCC(F)(F)C(F)(F)C(F)(F)C(F)(F)C(F)(F)C(F)(F)F | inactive | inactive | inactive | inactive | inactive | inactive | inactive | inactive | inactive | inactive | inactive |  | inactive | inactive | inactive | inactive | inactive | inactive | inactive | inactive
11 | O=C(OCCOCCOCCOC(=O)c1ccccc1)c1ccccc1 | inactive | inactive | inactive | inactive | inactive | inactive | inactive | inactive | inactive | inactive | inactive |  | inactive | inactive | inactive | inactive | inactive | inactive | inactive | inactive
12 | CCO[Si](CCC(F)(F)C(F)(F)C(F)(F)C(F)(F)C(F)(F)C(F)(F)F)(OCC)OCC | inactive | inactive | inactive | inactive | inactive | inactive | inactive | inactive | inactive | inactive | inactive |  | inactive | inactive | inactive | inactive | inactive | inactive | inactive | inactive
